# In ChEMBL document CHEMBL4513216, “Probing the Open Global Health Chemical Diversity Library for Multistage-Active Starting Points for Next-Generation Antimalarials” (ACS Infect Dis, 2020):
# Among all 69,000 compounds or so, about 8,600 (12%) showed an effect of 50% or more. Shown is part of a subset that was picked to be rich in strong results.
# Tested on: Plasmodium berghei
# Assay: Screen against P. berghei liver stage (PbLuc), transformed with Luciferase, at 10uM
# Format: functional, HepG2
# Settings: tested at 10 uM
row,Compound,INHIBITION
1,Cc1cc(C)n(CCNc2ncnc3c2NC(=O)CN3)n1,44.1%
2,c1ccc(CN2CCc3c(COCC4CC4)cncc3C2)nc1,23.5%
3,CC(C)c1ccc(C(O)CN2CCN(Cc3nccn3C)CC2)cc1 (centres undefined),-65.3%
4,CC1CCN(C(=O)NCCc2cc(F)ccc2F)C1 (centres undefined),-21.2%
5,CC(=O)Nc1nc(C2CCN(C(=O)c3cncs3)CC2)cs1,48.6%
6,O=C1NCc2ccccc2CC12CCCN(Cc1ccsc1)C2 (centres undefined),14.3%
7,CN(Cc1cc(Br)cn1C)C(=O)Cc1cccc(O)c1,50.8%
8,COc1ncccc1CNCc1c(C)nn(C)c1N1CCOCC1,-10.1%
9,Cc1nnc(N2CCOC(C)C2)c(C#N)c1C (centres undefined),7.4%
10,Cc1ccc(Cc2cnc(C3CCNCC3)cn2)cc1,13.5%
11,Fc1ccc(N2CCC3(CC2)CC(OCc2cccnc2)CO3)cc1 (centres undefined),33.4%
12,CCN(c1ccc(C(=O)NCCCN2CCOCC2)cc1)S(=O)(=O)CC,-0.79%
13,NC(=O)C1CCN(c2nc3nccc(-c4ccncc4)c3c(=O)[nH]2)CC1,41.6%
14,CNC(=O)c1ccc(CNc2ccncc2Cl)cc1,57.7%
15,Cc1ncnc(NC(CC(C)(C)C)c2cccnc2)c1C (centres undefined),40.3%
16,COc1ncccc1CN1CC[C@]2(C[C@@H](OCc3ccccn3)CO2)C1,-3.52%
17,CC(C(=O)N1CCCC1)n1nc(-c2cccs2)cc(N)c1=O (centres undefined),11.8%
18,Cc1ccc(CCNC(=O)NCCCC(N)=O)c(C)c1,-18.6%
19,c1ccc(CN2C[C@@H]3CC[C@H]2CN(Cc2nnc(C4CC4)o2)C3)cc1,45.4%
20,CCc1nccn1CC(=O)Nc1cccc(N2CCCC2)c1,74.55%
21,CC(O)CNCc1ccc(OCc2ccc3c(c2)OCCO3)cc1 (centres undefined),72.6%
22,CNC(=O)[C@H]1C[C@@H]2CN(C(=O)c3cccnc3)C[C@@H]2N1S(C)(=O)=O,10.5%

row,Compound,INHIBITION
1,O=C(c1ccc(F)cc1)N1CCC2(CC1)CC(N1CCOCC1)C2,-24.5%
2,NC(=O)C1CCN(C(=O)C2SCCc3sccc32)CC1 (centres undefined),69.7%
3,Cc1oncc1C(=O)NCc1cc(=O)n2c(n1)CN(CC(C)C)CCC2,38.3%
4,CS(=O)(=O)N1CCc2c(cccc2NC(=O)CC(F)(F)F)C1,0.79%
5,O=C(c1cccs1)N1CCN(Cc2cc(=O)c3ccccc3[nH]2)CC1,15.4%
6,CCOCC(=O)NCCCn1ccnc1-c1ccccc1,16.5%
7,Cn1ccc2c(-c3cc(N)nc(N4CCOCC4)n3)ccnc21,18.8%
8,Cc1cn(-c2ccccc2)nc1NS(=O)(=O)c1cc(C(=O)O)sc1C,8.38%
9,Cc1ccc([C@]2(O)CC[C@H]3CN(Cc4ccccc4F)C[C@H]32)nc1,-18.2%
10,CN(C)C[C@@H]1C[C@@H]2CN(C(=O)c3ccoc3)CC[C@@H]2N1CC1CC1,25.7%
11,COCCN1CCC(Cc2cnc(-c3ccccc3C(=O)O)cn2)CC1,53%
12,Cc1cc(NC(=O)CN2CCN(c3nc(C)cs3)C(C)C2)on1 (centres undefined),-1.12%
13,Cc1cc(OC(F)F)c(C(=O)N2CCN(C3CC3)CC2)s1,-3.47%
14,CCS(=O)(=O)Cc1csc(-c2ccc(S(C)(=O)=O)cc2)n1,3.4%
15,COCC1COCCC12CCN(S(=O)(=O)c1ccccc1C)CC2 (centres undefined),48.4%
16,COc1ccc(C(C)NCc2c[nH]nc2C)cc1OC (centres undefined),-43%
17,Cn1c(=O)n(C)c2nc(Br)c(CC(=O)c3ccccc3)n2c1=O,37.3%
18,CCCc1n[nH]c(C2CN(C(=O)CCCn3cccn3)CCO2)n1 (centres undefined),1.81%
19,O=C(c1cc(Br)ccc1-n1cnnn1)N1CCCCC1,24.2%
20,Cc1nc2c(c(=O)[nH]1)CCN(C(=O)c1cccc3nccnc13)C2,46%
21,CN1CCCCC12CCN(c1nncs1)CC2,-0.804%
22,COCCCNC(=O)Cn1c(-c2cccc(Cl)c2)nc(C)cc1=O,14.6%

row,Compound,INHIBITION
1,CN(C)C(=O)CN1CCc2ncnc(N(C)C)c2CC1,3.17%
2,CCCN(CCC)C(=O)CN(C)C1CCc2ccccc21 (centres undefined),15.55%
3,COc1ccccc1CNC(=O)C1=NN(c2ccc(C)cc2)C(=O)CN1,18.1%
4,COc1ccc(CN2CCOCC3(CCN(C4CCOCC4)C3)C2)cc1 (centres undefined),11.6%
5,O=C(c1cnccn1)N1CCN2C[C@H](Oc3cccnc3)C[C@H]2C1,15.6%
6,Cn1cc(C2CCCN2C(=O)c2ccc(NC3CC3)nc2)cn1 (centres undefined),22.25%
7,O=C(c1ccon1)N1CCCCC1c1nc2cc(F)ccc2[nH]1 (centres undefined),62.9%
8,CCOc1ccc(C(=O)CCC(=O)NCCc2nncn2CC)cc1C,15%
9,COc1cc(C(=O)Nc2c(C)noc2C)ccc1C,18.6%
10,COc1ccc(CN2CCC(O)CC2)c(OC)c1,1.81%
11,CC(C)[C@H]1CN(Cc2ccccn2)C[C@@H]1NC(=O)CCS(C)(=O)=O,28.2%
12,COC(=O)[C@H](C)NC(=O)c1cc(-c2cccc(Cl)c2)no1,3.16%
13,CCc1nc(C)c(CN2CCOC(Cc3ccccc3Cl)C2)[nH]1 (centres undefined),24.2%
14,COc1ccccc1OCCCc1cccc(C#N)n1,-34.1%
15,CNc1nc2cn(C3CCCC3)c(=O)c-2c[nH]1,-24.5%
16,CN(C)c1ccccc1C(=O)N1CCCC(c2ccc(C(=O)O)cc2)C1 (centres undefined),18.6%
17,Cc1ccc(-c2nnc(CN3CC(n4cc(C)cn4)C3)o2)cc1,-9.72%
18,FC(F)(F)c1cc(C2CCCN(Cc3cccnc3)C2)n[nH]1 (centres undefined),35%
19,CCc1nc(C)ncc1C(=O)N1CCOC(c2nc(C)n[nH]2)C1 (centres undefined),23.5%
20,COc1ccccc1N1CC(NC(=O)c2cc(C(C)C)nn2C)CC1=O (centres undefined),69.4%
21,CN(CC(=O)N(CCC#N)c1ccccc1)C1CCc2ccccc21 (centres undefined),28.9%
22,Cc1nn(C)c(Cl)c1C1CCCN1C(=O)c1ccoc1C (centres undefined),-29.1%

row,Compound,INHIBITION
1,O=C1CN(CC2CC2)Cc2nc(NCc3ccccc3)sc21,29.3%
2,O=c1[nH][nH]cc1-c1ccnc(NCCc2cccc(O)c2)n1,63.4%
3,Cc1ccsc1-c1nc(CN(C)Cc2cc[nH]n2)c(C)o1,54.6%
4,COc1ccnc(N(C)Cc2csc(C)n2)n1,-62.7%
5,Cc1ccc2nc(-c3cnc(N)nc3)c(C)c(C(=O)N(C)C)c2c1,50.5%
6,Cc1cc(CN2CCN(C(=O)NC(C)Cn3cccn3)CC2)no1 (centres undefined),-17.78%
7,CC(C)c1nc(CN(C)C2CCN(CCS(C)(=O)=O)C2)no1 (centres undefined),33.7%
8,Cc1noc2ncnc(N(C)Cc3ccco3)c12,10.1%
9,CCN(CC)C(=O)CCc1c(C)nc2cc(O)nn2c1C,34.7%
10,CN1CCCC[C@@H]2[C@H]1[C@@H](c1ccccc1)CCN2C(=O)c1cnccn1,46.1%
11,CC(C)N1CCCC2(CCN(Cc3noc(C4CCCC4)n3)C2)C1=O (centres undefined),70.2%
12,NC(=O)c1cc2c(nc1Oc1ccccc1CN1CCCCC1)CCC2,27.4%
13,COc1ccc(OCCN(C)Cc2nc3c(cnn3C)c(=O)[nH]2)cc1,38.8%
14,O=C(c1cscn1)N1CCn2cnc(COCC3CC3)c2C1,-6.23%
15,O=C1NC2(CCc3ccccc31)CCN(C(=O)c1cccnc1)C2 (centres undefined),12.085%
16,Cc1cc(C)n(CC2CCCN2C(=O)c2ccc3[nH]c(=O)[nH]c3c2)n1 (centres undefined),16.3%
17,CN(Cc1ccc(C(=O)O)cc1)C(=O)c1sccc1OC(F)F,52.5%
18,Cc1ccc(CN2C[C@H](C(=O)N3CCCCO3)[C@@H]3CCO[C@@H]3C2)o1,-12.1%
19,COCCN(Cc1sccc1C)C(=O)c1c(O)cccc1F,-15.6%
20,CC(C)Cc1cc(C(=O)NCCc2nnc(N)s2)n(C)n1,-24.7%
21,Cc1ccc(CNC(=O)CN2CCOC(Cn3cccn3)C2)s1 (centres undefined),-45.4%
22,N#Cc1cc(NC(=O)c2ccncc2)ccc1N1CCC(O)CC1,62.3%

row,Compound,INHIBITION
1,COc1ccccc1OCC(=O)N1C[C@@H]2CN(C)CCO[C@@H]2C1,55.6%
2,CN(C)CC1COCCN1C(=O)C1(c2cccs2)CCCC1 (centres undefined),36.2%
3,O=C(CC1CN(Cc2ccccc2)CCO1)NCCN1CCOCC1 (centres undefined),56.5%
4,O=S(=O)(NCC1OCCc2cn(CC3CCOCC3)nc21)C1CC1 (centres undefined),29.8%
5,Cn1cc(C2CCCN2C(=O)Cn2ccc3ccccc32)cn1 (centres undefined),23.1%
6,Cc1cn2c(n1)CCC(NC(=O)CCCn1cncn1)C2 (centres undefined),29.2%
7,Cc1nc(C)n(CC2CCCN(CCCOc3ccc(F)cc3)C2)n1 (centres undefined),40.2%
8,Cn1cc(CN2CCOC[C@H]2c2nc(C(C)(C)C)co2)c2ccccc21,10%
9,CN(C)S(=O)(=O)NCc1cccnc1Oc1ccccc1F,5.46%
10,CCCn1cc(-c2cc(C(=O)N(C)C)c3ccc(OC)cc3n2)cn1,29.85%
11,CC(Cc1cccc(Cl)c1)NC(=O)Nc1cnn(CC(N)=O)c1 (centres undefined),-11.4%
12,NCCC(=O)N1CCC2(CC1)CN(C(=O)Cc1ccc(Cl)cc1)CCO2,64.8%
13,NC(=O)C1=NC2=NS(=O)(=O)c3ccccc3N2N1Cc1ccc(Cl)cc1,59.7%
14,COc1cc(OCC(=O)NCCc2ccccc2)cc(OC)c1OC,-13.2%
15,CNS(=O)(=O)c1ccc(CNC(=O)C2CN(C)CCO2)cc1 (centres undefined),50%
16,Cc1cccc(N2CCOC(C(=O)O)C2)c1 (centres undefined),14.7%
17,CC(C)NC(=O)N1CC[C@@H]2CN(Cc3ccccc3)S(=O)(=O)[C@@H]2CC1,31.8%
18,CN(C)C(=O)CN1CCC2(CCN(Cc3nccs3)CC2)C1=O,-21.3%
19,CN(C)C(=O)c1cc(-c2cnc(N)nc2)nc2cc(F)ccc12,60.2%
20,c1cc(CN2Cc3nnn(CC4CC4)c3C(COCC3CC3)C2)co1 (centres undefined),29.6%
21,CC(=O)NC1CCN(C(=O)Nc2ccc(SC(F)F)cc2)CC1,73.5%
